# Source: ChEMBL document CHEMBL3988442, “University of Dundee, Small-Polar-MMV Screening Library” (2021)
# For some of these results: Potency and affinity values are given separately.
# Key:
# [1] = molecular target: T1, Methionyl-tRNA synthetase, putative (Leishmania donovani (strain BPK282A1)) (UniProt E9BF75); assay: Leishmania donovani Methionine tRNA synthetase (LdMetRS):v7. Dose response assay; format: functional; parameters: conc 80 nM, time 150 minutes
# T1 sequence (whole entry): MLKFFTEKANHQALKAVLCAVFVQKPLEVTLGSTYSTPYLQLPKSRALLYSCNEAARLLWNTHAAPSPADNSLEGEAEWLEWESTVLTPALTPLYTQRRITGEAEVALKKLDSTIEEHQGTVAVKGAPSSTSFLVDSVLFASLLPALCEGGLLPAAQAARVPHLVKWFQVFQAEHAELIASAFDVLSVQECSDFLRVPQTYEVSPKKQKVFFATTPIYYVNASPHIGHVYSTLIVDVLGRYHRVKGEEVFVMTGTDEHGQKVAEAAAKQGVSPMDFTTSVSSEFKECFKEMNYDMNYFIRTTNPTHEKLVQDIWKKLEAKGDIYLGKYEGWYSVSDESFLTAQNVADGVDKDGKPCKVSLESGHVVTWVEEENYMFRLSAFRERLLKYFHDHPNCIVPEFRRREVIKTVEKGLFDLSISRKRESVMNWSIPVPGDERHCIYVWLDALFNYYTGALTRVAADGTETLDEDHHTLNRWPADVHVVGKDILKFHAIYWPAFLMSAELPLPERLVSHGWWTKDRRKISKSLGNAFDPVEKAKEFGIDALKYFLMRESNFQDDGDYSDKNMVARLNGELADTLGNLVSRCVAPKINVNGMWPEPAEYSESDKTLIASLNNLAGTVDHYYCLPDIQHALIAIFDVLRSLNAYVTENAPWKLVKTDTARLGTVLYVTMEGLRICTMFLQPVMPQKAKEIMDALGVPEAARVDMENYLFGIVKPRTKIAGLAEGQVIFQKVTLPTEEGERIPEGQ
# [2] = molecular target: Protein translocase subunit SecA (Escherichia coli (strain K12)) (UniProt P10408); assay: Assay to Identify E. coli SecA ATPase Inhibitors; format: functional; parameters: scale not given: direction of the effect not stated beside the values; conditions: 30 µM
# Chain of Protein translocase subunit SecA (Escherichia coli (strain K12)) (P10408 whole entry): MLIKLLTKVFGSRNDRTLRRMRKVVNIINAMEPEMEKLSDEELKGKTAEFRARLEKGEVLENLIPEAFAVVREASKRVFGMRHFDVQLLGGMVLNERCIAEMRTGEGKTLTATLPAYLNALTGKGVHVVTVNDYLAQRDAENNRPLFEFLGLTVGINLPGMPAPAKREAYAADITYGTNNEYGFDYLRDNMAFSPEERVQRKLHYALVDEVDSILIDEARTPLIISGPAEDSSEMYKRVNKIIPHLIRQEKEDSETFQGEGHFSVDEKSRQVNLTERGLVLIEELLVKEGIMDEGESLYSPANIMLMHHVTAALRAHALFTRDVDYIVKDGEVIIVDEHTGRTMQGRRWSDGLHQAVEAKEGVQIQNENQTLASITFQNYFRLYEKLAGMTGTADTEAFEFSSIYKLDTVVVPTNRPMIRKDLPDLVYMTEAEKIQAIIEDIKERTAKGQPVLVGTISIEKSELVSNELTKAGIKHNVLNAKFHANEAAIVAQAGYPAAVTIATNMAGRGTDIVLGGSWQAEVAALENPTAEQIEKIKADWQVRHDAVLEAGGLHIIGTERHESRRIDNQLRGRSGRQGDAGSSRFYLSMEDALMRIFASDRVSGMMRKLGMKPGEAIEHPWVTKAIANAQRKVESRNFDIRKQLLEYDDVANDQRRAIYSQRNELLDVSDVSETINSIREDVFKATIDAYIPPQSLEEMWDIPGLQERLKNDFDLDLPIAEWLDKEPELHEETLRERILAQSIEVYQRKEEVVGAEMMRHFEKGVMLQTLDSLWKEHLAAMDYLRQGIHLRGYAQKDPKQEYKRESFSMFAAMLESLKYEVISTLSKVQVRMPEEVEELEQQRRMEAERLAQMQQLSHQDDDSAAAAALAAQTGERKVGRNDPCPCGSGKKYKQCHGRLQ
# [3] = molecular target: T2, Ubiquitin-activating enzyme e1, putative (Leishmania donovani (strain BPK282A1)) (UniProt E9BSI1); assay: Leishmania donovani Ubiquitin Activating Enzyme (LdE1); format: functional; parameters: scale not given: direction of the effect not stated beside the values; conditions: 30 µM
# T2 sequence (whole entry): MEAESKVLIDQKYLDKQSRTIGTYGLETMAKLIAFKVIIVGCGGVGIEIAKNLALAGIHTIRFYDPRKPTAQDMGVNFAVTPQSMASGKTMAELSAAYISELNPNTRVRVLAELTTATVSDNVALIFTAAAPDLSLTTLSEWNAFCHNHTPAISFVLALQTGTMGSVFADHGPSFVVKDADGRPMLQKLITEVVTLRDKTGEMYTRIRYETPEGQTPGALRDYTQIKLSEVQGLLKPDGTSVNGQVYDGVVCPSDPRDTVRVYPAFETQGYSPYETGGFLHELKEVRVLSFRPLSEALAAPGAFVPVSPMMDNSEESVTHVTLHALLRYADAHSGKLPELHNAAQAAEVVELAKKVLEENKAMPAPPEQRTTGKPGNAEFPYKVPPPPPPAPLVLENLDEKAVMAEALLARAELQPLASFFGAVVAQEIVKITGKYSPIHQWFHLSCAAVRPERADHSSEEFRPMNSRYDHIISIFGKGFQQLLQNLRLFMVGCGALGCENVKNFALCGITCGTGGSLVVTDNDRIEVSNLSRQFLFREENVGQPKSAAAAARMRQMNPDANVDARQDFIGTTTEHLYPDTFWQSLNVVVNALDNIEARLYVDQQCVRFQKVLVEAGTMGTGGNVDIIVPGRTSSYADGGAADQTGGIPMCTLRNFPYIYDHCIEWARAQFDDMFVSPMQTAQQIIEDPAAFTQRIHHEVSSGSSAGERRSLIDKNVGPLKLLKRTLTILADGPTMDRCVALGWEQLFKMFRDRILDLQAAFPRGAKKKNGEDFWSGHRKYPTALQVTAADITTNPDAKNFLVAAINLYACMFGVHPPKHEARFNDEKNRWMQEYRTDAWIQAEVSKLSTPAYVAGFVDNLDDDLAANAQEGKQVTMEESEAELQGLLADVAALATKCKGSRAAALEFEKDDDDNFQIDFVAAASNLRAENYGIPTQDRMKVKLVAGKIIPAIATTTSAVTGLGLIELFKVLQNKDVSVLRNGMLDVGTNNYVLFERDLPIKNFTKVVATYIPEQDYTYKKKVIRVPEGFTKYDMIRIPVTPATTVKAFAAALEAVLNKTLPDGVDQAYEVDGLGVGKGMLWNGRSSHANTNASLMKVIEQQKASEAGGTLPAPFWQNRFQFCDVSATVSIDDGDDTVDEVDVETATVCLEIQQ
# [4] = molecular target: Sialic acid-binding Ig-like lectin 9 (Homo sapiens) (UniProt Q9Y336); assay: Hs-Siglec9 ALPHAscreen SOP 20170721; parameters: scale not given: direction of the effect not stated beside the values; conditions: 10 µM
# Chain of Sialic acid-binding Ig-like lectin 9 (Homo sapiens) (Q9Y336 whole entry): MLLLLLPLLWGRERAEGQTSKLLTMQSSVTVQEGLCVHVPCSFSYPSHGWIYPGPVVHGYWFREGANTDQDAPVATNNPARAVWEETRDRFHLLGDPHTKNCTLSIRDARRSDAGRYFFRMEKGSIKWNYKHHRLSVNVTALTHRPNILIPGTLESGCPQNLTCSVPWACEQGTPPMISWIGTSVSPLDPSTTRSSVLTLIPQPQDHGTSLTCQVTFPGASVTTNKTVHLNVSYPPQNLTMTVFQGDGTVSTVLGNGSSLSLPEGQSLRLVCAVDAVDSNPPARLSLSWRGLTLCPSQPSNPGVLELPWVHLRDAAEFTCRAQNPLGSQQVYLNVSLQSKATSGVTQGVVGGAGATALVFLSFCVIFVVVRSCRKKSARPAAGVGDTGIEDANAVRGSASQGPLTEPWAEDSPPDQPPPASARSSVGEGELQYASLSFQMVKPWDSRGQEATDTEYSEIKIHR
# Trypanosoma cruzi = assay: Trypanosoma cruzi phosphomannomutase and mannose-1-phosphate guanylyltransferase assay; format: functional; parameters: scale not given: direction of the effect not stated beside the values; conditions: 10 µM
# [5] = molecular target: T3, Arginase-2, mitochondrial (Homo sapiens) (UniProt P78540); assay: in vitro enzyme assay to detect the production of urea directly proportional to the activity of Arginase II; format: functional; parameters: scale not given: in the data most compounds retested in dose-response had high values; conditions: 33.3 µM
# T3 sequence (whole entry): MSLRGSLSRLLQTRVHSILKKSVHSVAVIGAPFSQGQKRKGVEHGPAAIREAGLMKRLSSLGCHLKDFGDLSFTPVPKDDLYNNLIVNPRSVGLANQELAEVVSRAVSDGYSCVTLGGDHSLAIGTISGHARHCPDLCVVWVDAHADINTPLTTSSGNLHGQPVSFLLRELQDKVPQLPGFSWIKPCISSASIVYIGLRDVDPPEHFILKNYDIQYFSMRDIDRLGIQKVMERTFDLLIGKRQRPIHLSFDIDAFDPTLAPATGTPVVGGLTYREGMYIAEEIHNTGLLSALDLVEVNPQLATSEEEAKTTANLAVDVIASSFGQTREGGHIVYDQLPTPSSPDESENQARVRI
# [6] = molecular target: T4, Proteasome subunit beta (Trypanosoma cruzi) (UniProt O96673); assay: Trypanosoma cruzi proteasome chymotrypsin-like activity (TcProtChymo) assay.; format: functional; parameters: scale not given: in the data most compounds retested in dose-response had high values; conditions: 9.37 µM
# T4 sequence (whole entry): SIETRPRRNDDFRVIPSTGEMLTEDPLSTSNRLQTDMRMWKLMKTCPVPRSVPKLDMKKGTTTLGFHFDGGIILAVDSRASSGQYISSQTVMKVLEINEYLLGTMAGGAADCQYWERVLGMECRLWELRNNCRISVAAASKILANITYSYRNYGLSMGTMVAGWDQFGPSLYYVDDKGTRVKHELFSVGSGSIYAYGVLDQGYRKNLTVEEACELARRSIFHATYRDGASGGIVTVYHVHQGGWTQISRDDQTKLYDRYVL
# Homo sapiens = species on record: Homo sapiens; assay: To identify inhibition of the IFN signalling (Jak-Stat) pathway via expression of an eGFP reporter gene under the control of an IFN-stimulated response element (ISRE) containing MxA promoter.; format: functional; parameters: scale not given: direction of the effect not stated beside the values; conditions: 30 µM
# [7] = molecular target: T5, Tyrosyl-tRNA synthetase, putative (Trypanosoma cruzi (strain CL Brener)) (UniProt Q4DSP6); assay: Trypanosoma cruzi tyrosyl tRNA synthetase (TcYRS) _High Tyrosine SOP; format: functional; parameters: scale not given: in the data most compounds retested in dose-response had high values; conditions: 30 µM
# T5 sequence (whole entry): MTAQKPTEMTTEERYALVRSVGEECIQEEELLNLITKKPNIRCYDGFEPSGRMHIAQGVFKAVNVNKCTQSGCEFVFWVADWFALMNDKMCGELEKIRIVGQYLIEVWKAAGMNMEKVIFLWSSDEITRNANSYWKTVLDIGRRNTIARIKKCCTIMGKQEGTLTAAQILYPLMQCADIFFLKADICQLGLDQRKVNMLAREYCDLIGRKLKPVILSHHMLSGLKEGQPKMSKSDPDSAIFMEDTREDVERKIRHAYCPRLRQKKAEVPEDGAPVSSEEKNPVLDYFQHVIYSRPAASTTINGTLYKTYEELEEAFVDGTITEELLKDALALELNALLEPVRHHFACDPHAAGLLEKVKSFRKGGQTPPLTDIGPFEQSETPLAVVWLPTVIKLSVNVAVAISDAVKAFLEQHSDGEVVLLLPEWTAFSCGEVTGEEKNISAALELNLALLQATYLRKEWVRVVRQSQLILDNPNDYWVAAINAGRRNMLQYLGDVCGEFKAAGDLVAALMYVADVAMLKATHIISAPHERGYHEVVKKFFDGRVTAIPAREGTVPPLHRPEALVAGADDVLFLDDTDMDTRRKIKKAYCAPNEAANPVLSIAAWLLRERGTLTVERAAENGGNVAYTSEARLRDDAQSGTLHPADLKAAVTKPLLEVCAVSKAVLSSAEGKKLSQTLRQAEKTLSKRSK
# [8] = molecular target: T5, Tyrosyl-tRNA synthetase, putative (Trypanosoma cruzi (strain CL Brener)); assay: Trypanosoma cruzi tyrosyl tRNA synthetase (TcYRS) SOP; format: functional; parameters: scale not given: direction of the effect not stated beside the values; conditions: 30 µM
# [9] = molecular target: Chromo domain-containing protein 1 (Saccharomyces cerevisiae (strain ATCC 204508 / S288c) (Baker's yeast)) (UniProt P32657); assay: ScCHD-1 Enzyme Inhibition Assay; format: functional; parameters: scale not given: in the data most compounds retested in dose-response had high values; conditions: 30 µM
# Chain of Chromo domain-containing protein 1 (Saccharomyces cerevisiae (strain ATCC 204508 / S288c) (Baker's yeast)) (P32657 whole entry, the tested form may be a part): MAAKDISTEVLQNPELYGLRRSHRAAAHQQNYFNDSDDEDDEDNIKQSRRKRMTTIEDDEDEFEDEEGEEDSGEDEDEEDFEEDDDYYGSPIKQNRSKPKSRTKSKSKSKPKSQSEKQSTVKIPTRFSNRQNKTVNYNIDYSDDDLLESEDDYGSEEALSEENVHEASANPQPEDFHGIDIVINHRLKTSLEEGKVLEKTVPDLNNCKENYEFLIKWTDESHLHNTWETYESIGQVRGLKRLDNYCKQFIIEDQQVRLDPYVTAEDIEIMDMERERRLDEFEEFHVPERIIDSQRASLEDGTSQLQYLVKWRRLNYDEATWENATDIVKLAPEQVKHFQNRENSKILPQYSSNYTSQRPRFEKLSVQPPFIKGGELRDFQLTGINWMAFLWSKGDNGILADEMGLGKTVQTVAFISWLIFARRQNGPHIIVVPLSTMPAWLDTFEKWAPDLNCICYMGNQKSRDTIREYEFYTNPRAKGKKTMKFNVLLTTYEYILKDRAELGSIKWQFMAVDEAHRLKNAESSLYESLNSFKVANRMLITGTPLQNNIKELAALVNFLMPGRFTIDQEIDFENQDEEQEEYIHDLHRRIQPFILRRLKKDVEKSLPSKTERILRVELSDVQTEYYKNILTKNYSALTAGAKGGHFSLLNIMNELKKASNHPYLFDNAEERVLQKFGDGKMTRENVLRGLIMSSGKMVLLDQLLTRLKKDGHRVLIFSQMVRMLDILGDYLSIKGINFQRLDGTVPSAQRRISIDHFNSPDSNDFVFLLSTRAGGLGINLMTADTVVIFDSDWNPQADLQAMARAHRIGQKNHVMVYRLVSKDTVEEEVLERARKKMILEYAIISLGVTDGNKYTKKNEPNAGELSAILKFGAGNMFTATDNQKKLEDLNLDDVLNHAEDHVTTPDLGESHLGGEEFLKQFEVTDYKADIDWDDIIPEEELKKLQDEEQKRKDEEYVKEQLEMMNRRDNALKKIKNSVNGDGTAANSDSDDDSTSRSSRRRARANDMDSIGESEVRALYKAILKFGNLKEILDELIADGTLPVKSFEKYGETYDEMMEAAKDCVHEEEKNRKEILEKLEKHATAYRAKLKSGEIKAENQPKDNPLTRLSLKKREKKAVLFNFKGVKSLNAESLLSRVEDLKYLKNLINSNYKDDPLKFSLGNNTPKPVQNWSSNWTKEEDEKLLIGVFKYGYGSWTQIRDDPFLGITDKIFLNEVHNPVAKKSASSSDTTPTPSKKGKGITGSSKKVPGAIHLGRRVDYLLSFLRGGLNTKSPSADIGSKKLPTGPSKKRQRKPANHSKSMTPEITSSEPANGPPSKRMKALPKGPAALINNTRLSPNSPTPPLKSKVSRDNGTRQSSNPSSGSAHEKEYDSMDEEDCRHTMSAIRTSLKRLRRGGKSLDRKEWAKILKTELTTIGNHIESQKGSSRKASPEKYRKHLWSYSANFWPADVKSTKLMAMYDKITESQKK
# [10] = molecular target: AMP-activated protein kinase, AMPK (Homo sapiens) (UniProt P54646+O43741+P54619+Q9UGJ0+Q9Y478+Q13131+Q9UGI9); assay: AMP-dependent Kinase enzyme assay. An in vitro enzyme assay that detects ADP turnover that is directly proportional to AMPK activity. This uses naive AMPK that is activated during the assay with MK-8722; format: functional; parameters: scale not given: direction of the effect not stated beside the values; conditions: 30 µM
structure (smiles),measurement,setting,value
CN(CC1CC1)c1ccc2ccc(C(=O)NCCc3ccccc3)cn12,PXC50,"[1]; BOTTOM 0.351029795, HILLSLOPE 1.115089004, MAX_EFFECT 62.13151927, TOP 107.5835515",4.12
same,PXC50,"[1]; BOTTOM 1.92078188, HILLSLOPE 1.430695014, MAX_EFFECT 75.69444444, TOP 86.56449287",4.61
same,PXC50,"[1]; BOTTOM 2.657056439, HILLSLOPE 1.351512964, MAX_EFFECT 68.11091854, TOP 100.0",4.19
same,PXC50,"[1]; BOTTOM -1.049582542, HILLSLOPE 1.242411624, MAX_EFFECT 75.16778523, TOP 98.82108854",4.43
same,PXC50,[1]; MAX_EFFECT 50.8411215,< 4
O=C(NC1CC1)c1ccc2ccc(N3CCN(CC4CC4)CC3)n2c1,PXC50,"[1]; BOTTOM 0.467703885, HILLSLOPE 1.411799655, MAX_EFFECT 58.90736342, TOP 70.88537837",4.49
same,PXC50,"[1]; BOTTOM 3.025092892, HILLSLOPE 1.100251625, MAX_EFFECT 63.9084507, TOP 101.8817942",4.18
same,PXC50,"[1]; BOTTOM 3.903834548, HILLSLOPE 2.10176548, MAX_EFFECT 63.76811594, TOP 66.05792102",4.72
same,PXC50,"[1]; BOTTOM -3.956247574, HILLSLOPE 1.036561065, MAX_EFFECT 73.83512545, TOP 100.0",4.45
same,PXC50,"[1]; BOTTOM -4.174046537, HILLSLOPE 0.97706716, MAX_EFFECT 63.03630363, TOP 100.0",4.22
same,Percent Effect,[2],0.138%
same,Percent Effect,[3],9.09%
same,Percent Effect,[4],0.503%
same,Percent Effect,Trypanosoma cruzi,7.69%
same,Percent Effect,[5],-1.37%
same,Percent Effect,[6],9.19%
same,Percent Effect,Homo sapiens,-15.1%
same,Percent Effect,[7],45.4%
same,Percent Effect,[8],22.5%
same,Percent Effect,[9],-3.97%
O=C(c1ccc(F)c(Cl)c1)N1C[C@@H]2CC[C@H](C1)N(Cc1ccccc1)C2,PXC50,[1]; MAX_EFFECT 29.03225806,< 4
same,PXC50,[1]; MAX_EFFECT 41.91419142,< 4
same,PXC50,[1]; MAX_EFFECT 44.92753623,< 4
same,Percent Effect,[2],-1.36%
same,Percent Effect,[3],-13.7%
same,Percent Effect,[10],5.89%
same,Percent Effect,[4],19.2%
same,Percent Effect,Trypanosoma cruzi,-6.15%
same,Percent Effect,[5],1.6%
same,Percent Effect,[6],11.2%
same,Percent Effect,Homo sapiens,-10.1%
same,Percent Effect,[7],11.5%
same,Percent Effect,[8],25.9%
same,Percent Effect,[9],0.975%
